Assay [1] can be described thus: qHTS assay to identify small molecule antagonists of the glucocorticoid receptor (GR) signaling pathway - cell viability counter screen (AID 720693). Note: nearly all actives have a fitted effect of over 55% in size.
Assay [2] can be described thus: qHTS assay for identifying genotoxic compounds that show differential cytotoxicity against isogenic chicken DT40 cell lines with known DNA damage response pathways - wild type cell line (AID 743012). Note: nearly all actives have a fitted effect of over 60% in size. Note: potency is the fitted concentration of half-maximal effect. The essentials: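 First, wild type DT40 cells were plated at 300 per well and equilibrated about 0.5 h at 37 C/5% CO2. Next, compounds in DMSO were added and exposure lasted 40 h. Finally, CellTiter-Glo was added for 30 min at room temperature and luminescence recorded.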

Assay [3] in a line: qHTS assay for identifying genotoxic compounds that show differential cytotoxicity against isogenic chicken DT40 cell lines with known DNA damage response pathways - Rev3 mutant cell line (AID 743014). Note: nearly all actives have a fitted effect of over 55% in size. Note: potency is the fitted concentration of half-maximal effect.
Assay [4] can be described thus: qHTS assay for identifying genotoxic compounds that show differential cytotoxicity against isogenic chicken DT40 cell lines with known DNA damage response pathways - Rad54/Ku70 mutant cell line (AID 743015). Note: nearly all actives have a fitted effect of over 60% in size. Note: potency is the fitted concentration of half-maximal effect.
The nature of assay [5]: qHTS assay to identify small molecule antagonists of the androgen receptor (AR) signaling pathway - cell viability counter screen (AID 743033; note: nearly all actives have a fitted effect of over 45% in size).
A short description of assay [6]: qHTS assay to identify small molecule antagonists of the androgen receptor (AR) signaling pathway using the MDA cell line - cell viability counter screen (AID 743041; note: nearly all actives have a fitted effect of over 45% in size). The essentials: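 Viability counter screen run alongside the AR antagonist reporter: cells seeded 5 h before compound, R1881 added, 16 h incubation at 37C without CO2, fluorescent CellTiter-Fluor signal quantified.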

Assay [7] is described as follows: qHTS assay to identify small molecule antagonists of the thyroid receptor (TR) signaling pathway - cell viability counter screen (AID 743064). Note: nearly all actives have a fitted effect of over 50% in size. Note: potency is the fitted concentration of half-maximal effect. The essentials: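 Viability of T3-stimulated (1 nM final) GH3.TRE-Luc cells is measured by CellTiter-Fluor fluorescence after 23.5 h compound exposure at 37 °C plus 30 min reagent incubation.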
Assay [8] can be described thus: qHTS assay to identify small molecule antagonists of the thyroid receptor (TR) signaling pathway (AID 743065). Note: nearly all actives have a fitted effect of over 55% in size. Note: potency is the fitted concentration of half-maximal effect. Summed up: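 GH3.TRE-Luc rat pituitary cells carrying two TR response elements driving luciferase were plated for 4 h, given compound plus 1 nM T3 (final), and incubated 23.5 h at 37 C. ONE-Glo luminescence measured reporter inhibition; CellTiter-Fluor fluorescence tracked cytotoxicity.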

Assay [9] relates to thyroid hormone receptor (rat, GH3 cells). Briefly: qHTS assay to identify small molecule agonists of the thyroid receptor (TR) signaling pathway (AID 743066; calls by dose curve).
Assay [10] is described as follows: qHTS assay to identify small molecule antagonists of the estrogen receptor alpha (ER-alpha) signaling pathway - cell viability counter screen (AID 743074; calls by dose curve;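 note: HEK293 cells carrying ER-alpha-UAS-bla reporter stimulated with 17beta-estradiol; nearly all actives have a fitted effect of over 45% in size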).
The nature of assay [11]: qHTS assay to identify small molecule antagonists of the estrogen receptor alpha (ER-alpha) signaling pathway using the BG1 cell line - cell viability counter screen (AID 743081).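 Note: compound given together with 17beta-estradiol as the ER stimulus; series mostly up to about 70 µM; nearly all actives have a fitted effect of over 45% in size.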
Another assay concerns the target Aromatase (Homo sapiens) (UniProt P11511). Description: qHTS assay to identify aromatase inhibitors (AID 743083). Note: series mostly up to about 70 µM; nearly all actives have a fitted effect of over 55% in size.
Assay [12] in a line: qHTS assay to identify aromatase inhibitors - cell viability counter screen (AID 743084).
Assay [13] addresses Estrogen receptor (Homo sapiens) (UniProt P03372). Description: qHTS assay to identify small molecule antagonists of the estrogen receptor alpha (ER-alpha) signaling pathway (AID 743069; active = well fitted curve in the direction sought with a large enough effect in the signal ratio in the repeat runs, not every such curve was filed as active; inconclusive = weak or mixed curves, or effect the other way; inactive = no such curve, though single readings can be large or run the other way; the % refers to the signal ratio; note: potency is the fitted concentration of half-maximal effect). Summed up:
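Estradiol-stimulated ER-alpha-UAS-bla HEK293 cells, 18 hr compound exposure at 37C. LiveBLAzer B/G substrate, 2 hr RT, fluorescence read.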

Assay [14] shares this target. Description: qHTS assay to identify small molecule agonists of the estrogen receptor alpha (ER-alpha) signaling pathway (AID 743075; calls by dose curve;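 note: HEK293 GripTite cells with ER-alpha and UAS-driven beta-lactamase reporter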; note: potency is the fitted concentration of half-maximal effect).
Assay [15] shares this target. Description: qHTS assay to identify small molecule agonists of the estrogen receptor alpha (ER-alpha) signaling pathway using the BG1 cell line (AID 743079). Note: nearly all actives have a fitted effect of over 20% in size. Note: potency is the fitted concentration of half-maximal effect.

SMILES strings stand for the structures. Active and inactive are the calls of the source. Unless noted, calls come from the whole dose curve; as a rule, active = well fitted curve in the direction sought with a large enough effect in the repeat runs; inconclusive = weak or mixed curves; inactive = no such curve, though single readings can be large; an effect the other way counts as inactive or inconclusive.

Chain of Aromatase (Homo sapiens) (P11511 whole entry, looked up): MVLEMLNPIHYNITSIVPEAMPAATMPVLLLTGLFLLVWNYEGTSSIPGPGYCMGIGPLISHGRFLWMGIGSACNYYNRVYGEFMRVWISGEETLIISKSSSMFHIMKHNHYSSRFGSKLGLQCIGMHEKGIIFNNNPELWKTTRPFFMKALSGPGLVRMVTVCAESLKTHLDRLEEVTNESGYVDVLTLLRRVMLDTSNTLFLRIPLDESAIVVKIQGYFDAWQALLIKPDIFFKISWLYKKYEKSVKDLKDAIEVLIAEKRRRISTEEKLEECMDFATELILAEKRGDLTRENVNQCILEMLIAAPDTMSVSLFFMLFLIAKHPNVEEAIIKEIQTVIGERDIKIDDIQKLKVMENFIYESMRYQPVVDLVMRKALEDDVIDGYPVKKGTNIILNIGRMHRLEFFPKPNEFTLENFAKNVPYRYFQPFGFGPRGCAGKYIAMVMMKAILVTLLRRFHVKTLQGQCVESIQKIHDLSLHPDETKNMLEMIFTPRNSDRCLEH
Chain of Estrogen receptor (Homo sapiens) (P03372 whole entry, looked up): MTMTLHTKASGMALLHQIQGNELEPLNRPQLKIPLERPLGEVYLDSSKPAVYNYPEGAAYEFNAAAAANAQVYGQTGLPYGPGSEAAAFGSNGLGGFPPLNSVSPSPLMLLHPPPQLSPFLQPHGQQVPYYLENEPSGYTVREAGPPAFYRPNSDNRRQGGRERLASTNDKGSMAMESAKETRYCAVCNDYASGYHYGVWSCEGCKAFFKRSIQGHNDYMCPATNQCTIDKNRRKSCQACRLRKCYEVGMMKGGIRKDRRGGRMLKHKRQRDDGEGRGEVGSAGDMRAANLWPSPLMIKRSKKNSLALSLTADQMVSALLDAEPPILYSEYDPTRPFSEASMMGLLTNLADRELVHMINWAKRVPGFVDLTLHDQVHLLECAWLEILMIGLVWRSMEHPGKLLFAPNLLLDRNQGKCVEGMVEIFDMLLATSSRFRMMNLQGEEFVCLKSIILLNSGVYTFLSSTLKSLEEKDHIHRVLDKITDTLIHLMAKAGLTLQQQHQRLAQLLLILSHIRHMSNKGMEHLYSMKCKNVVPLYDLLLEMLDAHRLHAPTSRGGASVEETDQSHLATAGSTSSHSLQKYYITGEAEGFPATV

As for `CNCCO`, the result (in assay [1]; in assay [5]; in assay [9]; in [11]; with Aromatase (Homo sapiens)) was inactive. For the same compound, the Potency result in assay [2], in assay [3], in assay [4], in [6], in [7] and in assay [8] was “inactive” throughout. For the same compound, the Potency entry in [10] and in assay [12] was “inactive” throughout.

Regarding `CC(C)(C)OC(=O)c1cccc(N)c1`, the call (in assay [1]; in [5]; in [9]; in assay [11]; in the assay with Aromatase (Homo sapiens)) was inactive. Moreover, the Potency entry in assay [2], in assay [3], in [4], in assay [6], in assay [7] and in [8] was “inactive” in each case. Also, the Potency result in [13], in [10] and in assay [12] was “inactive” in each case. Also, the Potency is 56.4 µM [inconclusive] (active) in assay [14] and 31.4 µM (active) in assay [15].

In the case of `C[N+]1(CC2COC(c3ccccc3)(c3ccccc3)O2)CCCCC1` (configuration not stated), the result (in assay [1]; in assay [5]; in [9]; in assay [11]; with Aromatase (Homo sapiens)) was inactive. Besides, the Potency is 26.6 µM (active) in assay [2], 29.8 µM (active) in assay [3] and 26.6 µM (active) in [4]. In addition, the Potency entry in assay [6], in assay [7], in assay [8], in assay [10] and in assay [12] was “inactive” throughout.

On to `CN(C)CCN(C)CCN(C)C`, for which the compound was classed as inactive (in assay [1]; in assay [5]; in assay [9]; in assay [11]; with Aromatase (Homo sapiens)). Besides, the Potency entry in assay [2], in assay [3], in assay [4], in assay [6], in assay [7] and in assay [8] was “inactive” throughout. Besides, the Potency result in [13], in assay [10], in assay [14], in assay [15] and in assay [12] was “inactive” throughout.

For `Nc1ccn([C@@H]2O[C@H](CO)[C@@H](O)C2(F)F)c(=O)n1`, the compound was classed as inactive (in [1]; in assay [5]; in [9]; in assay [11]; in the assay with Aromatase (Homo sapiens)). Moreover, the Potency is 0.015 µM (active) in [2]; 0.0188 µM (active) in assay [3]; 0.0188 µM (active) in [4]; 0.168 µM (active) in assay [7]; 0.0422 µM (active) in assay [8]; 4.77 µM [inhibitor] (active) in assay [13]. Besides, the Potency result in [6], in [14], in [15] and in assay [12] was “inactive” in each case.

`CC(C)C[C@@H](N)C(=O)O`: the compound was classed as inactive (in [1]; in assay [5]; in assay [9]; in assay [11]; with Aromatase (Homo sapiens)). Moreover, the Potency entry in assay [2], in [3], in assay [4], in [6], in assay [7] and in [8] was “inactive” throughout. The Potency result in [10] and in assay [12] was “inactive” throughout.

Take `COc1c(N2CCNC(C)C2)c(F)cc2c(=O)c(C(=O)O)cn(C3CC3)c12` (configuration not stated): the outcome (in assay [1]; in assay [5]; in assay [9]; in assay [11]; with Aromatase (Homo sapiens)) was inactive. For the same compound, the Potency entry in assay [2], in assay [3], in [4], in assay [6], in [7] and in assay [8] was “inactive” throughout. Moreover, the Potency result in [10] and in assay [12] was “inactive” in each case.

Consider `CCCc1nn(C)c2c(=O)[nH]c(-c3cc(S(=O)(=O)N4CCN(C)CC4)ccc3OCC)nc12`, for which the result (in assay [1]; in [5]; in assay [9]; in assay [11]; with Aromatase (Homo sapiens)) was inactive. For the same compound, the Potency entry in assay [2], in [3], in [4], in assay [6], in assay [7] and in assay [8] was “inactive” throughout. Further, the Potency result in [10] and in [12] was “inactive” in each case.

As to `CCOc1ccc2nc(S(N)(=O)=O)sc2c1`, the compound was called inactive (in assay [1]; in [5]; in assay [9]; in assay [11]; with Aromatase (Homo sapiens)). The Potency entry in [2], in [3], in assay [4], in assay [6], in [7] and in [8] was “inactive” throughout. The Potency result in assay [13], in assay [10], in assay [14] and in assay [12] was “inactive” each time.

Values taken from PubChem BioAssay (Tox21).
